Source: PubChem BioAssay AID1159580 (chemical genetic matrix, 2015)
Among all 5,500 compounds or so, about 2,000 (36%) were called active. About 18% were inconclusive and are not listed. Rule as the data show it: active = normalized growth mostly below about 0.91 (no sharp cut-off); inconclusive = no clear call, values can overlap the other calls; inactive = mostly above about 0.92. The list shows a part of the results.

Test: chemical genetic growth profiling, strain panel (AID 1159580);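 also: tested at 20 µM; growth read once vehicle control cultures reached saturation at 30 °C; 1 = growth at the plate median or of vehicle wells; lower values mean less growth of the strain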
Details: S. cerevisiae deletion strains, growth OD
[1] = locus YAL013W, strain DEP1, active compounds read low
[2] = locus YBR229C, strain ROT2, active compounds read low
[3] = locus YDL101C, strain DUN1, active compounds read low
[4] = locus YDR150W, strain NUM1, active compounds read low
[5] = locus YEL061C, strain CIN8, active compounds read low
[6] = locus YGR078C, strain PAC10, active compounds read low
[7] = locus YHR030C, strain SLT2, active compounds read low
[8] = locus YHR087W, strain rtc3, active compounds read low
[9] = locus YJL187C, strain SWE1, active compounds read low
[10] = locus YJR043C, strain POL32, active compounds read low
[11] = locus YJR075W, strain HOC1, active compounds read low
[12] = locus YLR039C, strain RIC1, active compounds read low
[13] = locus YLR058C, strain SHM2 (second series), active compounds read low
[14] = locus YLR085C, strain ARP6, active compounds read low
[15] = locus YLR262C, strain YPT6, active compounds read low
[16] = locus YML094W, strain GIM5, active compounds read low
[17] = locus YMR219W, strain ESC1, active compounds read low
[18] = locus YMR263W, strain SAP30, active compounds read low
[19] = locus YNL128W, strain TEP1, active compounds read low
[20] = locus YNL153C, strain GIM3, active compounds read low
[21] = locus YNL298W, strain CLA4 (second series), active compounds read low
[22] = locus YNL322C, strain KRE1, active compounds read low
[23] = locus YNR030W, strain Alg12, active compounds read low
[24] = locus YPL055C, strain LGE1, active compounds read low
[25] = locus YPL241C, strain CIN2, active compounds read low
[26] = locus YPR135W, strain CTF4, active compounds read low

Measured: normalized growth

Brc1cccc(C=NCc2ccccc2)c1
inactive: [4] 0.932 | [10] 0.954 | [13] 0.961 | [22] 0.983 | [24] 0.825
active: [1] 0.87 | [2] 0.843 | [3] 0.888 | locus YDL134C, strain PPH21, active compounds read low 0.765 | [5] 0.621 | [6] 0.847 | [7] 0.198 | [8] 0.788 | [9] 0.848 | [11] 0.719 | [12] 0.242 | [14] 0.333 | [15] 0.23 | [16] 0.656 | [17] 0.92 | [18] 0.883 | [19] 0.829 | [20] 0.921 | [21] 0.664 | [23] 0.761 | [25] 0.663 | [26] 0.366

O=C1c2ccccc2C2(c3ccccc3)NCCN12 (centres undefined)
inactive: [1] 1 | [2] 1.01 | locus YCL061C, strain MRC1, active compounds read low 0.987 | [3] 0.982 | [4] 0.989 | [5] 1.02 | [6] 1.01 | [7] 0.972 | [8] 0.993 | [9] 0.997 | [10] 0.956 | [11] 1.01 | [12] 0.976 | [13] 0.997 | [14] 1.04 | [15] 0.968 | [16] 1.04 | [17] 1 | [18] 1.01 | [19] 0.983 | [20] 1.01 | [21] 0.995 | [22] 0.996 | [23] 0.982 | [24] 1.04 | [25] 1.02 | [26] 0.957
